Experimental findings from PubChem BioAssay are described below.

The subject of assay [1] is XIP peptide (Xip251-270) binding. The assay is described as follows: XIP fragment 251-270 binding compounds – biochemical, small-molecule microarray, fluorescence 635/667 nm, 0.1 µg/mL protein, primary screen (AID 1182). To be noted: fluorescent protein binding, 635 nm, higher = more signal, called active from +8 up or from −8 down.
Another assay deals with XIP peptide (Xip251-270). The assay is described as follows: compounds binding XIP fragment 251-270 – biochemical, small-molecule microarray, fluorescence 635/667 nm, 0.5 µg/mL protein, primary screen (AID 1183). As to conditions: fluorescence 635 nm, higher = more signal.
Assay [2] in a line: blood-stage malaria parasite viability loss – strain 3D7, DAPI fluorescence, 100 nL, primary screen (AID 1184).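 Also: parasites grown inside human red blood cells in medium with human serum.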 To be noted: P. falciparum 3D7 growth, 3 d, higher = more signal.
The target in assay [3] is Homeobox protein Hox-A13 (Mus musculus) (UniProt Q62424). The assay is described as follows: disruptors of Hoxa13 oligonucleotide interaction – biochemical, fluorescence polarization, labeled oligonucleotide, primary screen (AID 1185). As to conditions: Hoxa13:DNA binding, 15 min, higher = more signal, called active from +8 up or from −8 down.
Assay [4] can be described thus: blockers of DNA damage checkpoint Chk1 activation – imaging, HeLa, hydroxyurea, phospho-Chk1 antibody, percent positive cells, primary screen (AID 1186). To be noted: hydroxyurea-induced phospho-Chk1 immunofluorescence imaging, higher = more signal.
Assay [5] can be described thus: blockers of DNA damage checkpoint Chk1 activation – imaging, HeLa, hydroxyurea, phospho-Chk1 nuclear intensity, primary screen (AID 1187). To be noted: hydroxyurea-induced phospho-Chk1 immunofluorescence imaging, higher = more signal.

Calls of active or inactive are those of the source. Unless noted, no rule for the calls is given here.

Homeobox protein Hox-A13 (Mus musculus), sequence (Q62424 whole entry, looked up): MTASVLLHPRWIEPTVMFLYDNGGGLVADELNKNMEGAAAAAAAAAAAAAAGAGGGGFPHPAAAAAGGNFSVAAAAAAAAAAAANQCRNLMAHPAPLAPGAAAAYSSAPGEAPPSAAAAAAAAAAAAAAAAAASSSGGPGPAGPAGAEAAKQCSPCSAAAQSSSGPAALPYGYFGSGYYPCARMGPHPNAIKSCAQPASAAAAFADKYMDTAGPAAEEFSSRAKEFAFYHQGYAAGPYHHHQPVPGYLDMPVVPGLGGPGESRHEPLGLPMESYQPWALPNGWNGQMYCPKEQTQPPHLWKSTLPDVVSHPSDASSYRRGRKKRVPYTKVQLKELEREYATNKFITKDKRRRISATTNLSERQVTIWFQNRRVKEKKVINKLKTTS

Consider `O=C1N(Cc2ccccc2)Cc2ccccc2[C@@H]2OC(c3ccc(OCCCO)cc3)=N[C@]12CCS(=O)(=O)c1ccccc1`, for which the composite z-score in assay [1] was 0.0667 (inactive); with XIP peptide (Xip251-270) it was 0.736. Further, the z-score in assay [2] was -2.17; in assay [3], 0.722 (inactive); in assay [4], -0.0608 (inactive); in assay [5], 0.268 (inactive).

As to `CC(C)N1C(=O)c2ccccc2[C@@H](C(=O)NC2CC2)[C@@H]1c1ccc(CO)cc1`, the composite z-score in assay [1] is 0.11 (inactive); in the assay on XIP peptide (Xip251-270) it was 0.461. Besides, the z-score was 0.314 in assay [2], -2.99 (inactive) in assay [3], -0.0392 (inactive) in assay [4] and -0.0337 (inactive) in assay [5].

With `O=C(NCC(F)(F)F)[C@@H]1c2ccccc2C(=O)N(Cc2ccccc2C(F)(F)F)[C@H]1c1ccc(CO)cc1`, the composite z-score was 0.774 (inactive) in assay [1] and 0.374 in the assay on XIP peptide (Xip251-270). Besides, the z-score in assay [2] is -0.485; in assay [3] it was -2.95 (inactive); in assay [4] it was 0.0364 (inactive); in assay [5], -0.0409 (inactive).

Turning to `COc1ccccc1CN1C(=O)c2ccccc2[C@@]2(Cc3ccccc3N(CC(F)(F)F)C2=O)[C@@H]1c1ccc(CO)cc1`, the composite z-score in assay [1] is 0.182 (inactive); in the assay with XIP peptide (Xip251-270) it was 0.555. The z-score was -0.384 in assay [2], -0.814 (inactive) in assay [3], 0.149 (inactive) in assay [4] and 0.312 (inactive) in assay [5].

Take `O=C1O[C@H](c2ccccc2)[C@H](c2ccccc2)N2[C@H]1[C@@H](C(=O)Nc1nc3ccccc3s1)[C@]1(C(=O)Nc3ccc(C#CC4(O)CCCCCC4)cc31)[C@H]2c1ccccc1OCCO`: the values for the composite z-score (in assay [1]; in the assay with XIP peptide (Xip251-270)) were 0.0536 (inactive) and 0.812, respectively. Further, the z-score is -2.09 in assay [2], 2.05 (inactive) in assay [3], 0.66 (inactive) in assay [4] and 0.976 (inactive) in assay [5].

For the molecule `COc1ccc([Si](C)(C)[C@@H]2[C@@H](CCO)O[C@]3(C(=O)N(Cc4ccc(N5CCCCC5=O)cc4)c4ccccc43)[C@H]2C)cc1`, the composite z-score is 2.99 (inactive) in assay [1] and 0.769 with XIP peptide (Xip251-270). The z-score in assay [2] is -2.69; in assay [3], -5.03 (inactive); in assay [4] it was -0.913 (inactive); in assay [5] it was 0.261 (inactive).

`C=C[C@@H](OC)[C@H](OC(=O)Nc1ccc(SC)cc1)c1ccc(O)c(F)c1`: the composite z-score in assay [1] is 0.313 (inactive); in the assay with XIP peptide (Xip251-270), 0.0562. Besides, the z-score in assay [2] was -0.386; in assay [3], -4.2 (inactive); in assay [4], -0.337 (inactive); in assay [5], -0.23 (inactive).

Consider `COCCOC(=O)N1C(=O)[C@@]2(c3cc(C#CC4(O)CCCCCC4)ccc31)[C@H](c1ccc(O)cc1)N1[C@H](c3ccccc3)[C@H](c3ccccc3)OC(=O)[C@H]1[C@@H]2C(=O)NC[C@H](O)c1ccccc1`, for which the composite z-score was 1.71 (inactive) in assay [1] and 0.681 with XIP peptide (Xip251-270). In addition, the z-score in assay [2] was -0.0194; in assay [3] it was -2.78 (inactive); in assay [4], -0.145 (inactive); in assay [5] it was -0.154 (inactive).

With `CC(C)(C)N1CC=CC23O[C@@H]4C=CCOC(=O)[C@@H]4[C@H]2C(=O)N(CCCCCCO)[C@@H]3C1=O` (stereo partly drawn), the figures for the composite z-score (in assay [1]; in the assay on XIP peptide (Xip251-270)) were -0.196 (inactive) and 0.448, respectively. The z-score in assay [2] is -0.429; in assay [3], -4.45 (inactive); in assay [4] it was -0.156 (inactive); in assay [5], -0.43 (inactive).

With `COc1ccc([Si](C)(C)[C@@H]2[C@@H](CC(=O)N(CCO)Cc3ccccc3)O[C@]3(C(=O)N(Cc4cccc(N5CCOC5=O)c4)c4ccccc43)[C@H]2C)cc1`, the results for the composite z-score (in assay [1]; in the assay on XIP peptide (Xip251-270)) were 1.18 (inactive) and 0.799, respectively. The z-score in assay [2] is -2.16; in assay [3] it was -2.52 (inactive); in assay [4] it was 0.437 (inactive); in assay [5], -0.0407 (inactive).

Turning to `COc1cc(CO)cc(I)c1O[C@H]1C=C(C(=O)NCCO)C[C@@H](NCc2ccc(F)cc2)[C@@H]1O`, the composite z-score in assay [1] is -0.35 (inactive); in the assay with XIP peptide (Xip251-270) it was 0.728. In addition, the z-score was -3.1 in assay [2], -7.05 (inactive) in assay [3], -0.926 (inactive) in assay [4] and -2.03 (inactive) in assay [5].

As for `C=CCC(OC(C)=O)[C@@H]1[C@@H](N(Cc2cccc3ccccc23)C(=O)Cc2ccc(OC)cc2)c2cc(OCCCO)ccc2N1C(=O)c1ccc2ccccc2n1` (stereo partly drawn), the composite z-score in assay [1] is 1.24 (inactive); with XIP peptide (Xip251-270), -0.248. In addition, the z-score is -2.54 in assay [2], -2.7 (inactive) in assay [3], -2.34 (inactive) in assay [4] and -1.44 (inactive) in assay [5].

Turning to `C=CCC(OC(C)=O)[C@@H]1[C@@H](N(Cc2cc3ccccc3o2)C(=O)c2ccc(C)cc2)c2cc(OCCCO)ccc2N1C(=O)Cc1ccc(OC)cc1` (stereo partly drawn), the composite z-score was -0.23 (inactive) in assay [1] and 0.0544 with XIP peptide (Xip251-270). In addition, the z-score in assay [2] was -0.901; in assay [3] it was -2.07 (inactive); in assay [4] it was -0.0554 (inactive); in assay [5] it was -0.601 (inactive).

As to `COc1ccc([Si](C)(C)[C@@H]2[C@@H](CC(=O)N3Cc4ccccc4C[C@H]3CO)O[C@]3(C(=O)N(Cc4cccc(N5C(=O)c6cccc7cccc5c67)c4)c4ccccc43)[C@H]2C)cc1`, the composite z-score in assay [1] is 1.26 (inactive); in the assay with XIP peptide (Xip251-270) it was 0.574. Besides, the z-score in assay [2] is -2.59; in assay [3], -1.47 (inactive); in assay [4] it was 0.115 (inactive); in assay [5], -0.0849 (inactive).

In the case of `COc1ccc([Si](C)(C)[C@@H]2[C@@H](CC(=O)N(CCO)Cc3ccccc3)O[C@]3(C(=O)N(c4ccccc4)c4ccccc43)[C@H]2C)cc1`, the composite z-score in assay [1] is 0.153 (inactive); in the assay with XIP peptide (Xip251-270) it was 0.38. Further, the z-score is -2.54 in assay [2], -5.59 (inactive) in assay [3], -1.11 (inactive) in assay [4] and -0.327 (inactive) in assay [5].

Consider `COC(=O)[C@@]1(Cc2ccc(F)cc2)[C@H]2c3cc(C(=O)N(C)C)n(CCc4ccc(O)c(OC)c4)c3C[C@H]2CN1C(=O)c1ccccc1`, for which the figures for the composite z-score (in assay [1]; in the assay on XIP peptide (Xip251-270)) were -0.327 (inactive) and -0.277, respectively. The z-score in assay [2] was 0.845; in assay [3], -0.562 (inactive); in assay [4], -0.47 (inactive); in assay [5], -0.964 (inactive).

For `O=C1O[C@@H](c2ccccc2)[C@@H](c2ccccc2)N2[C@@H](c3ccc(O)cc3)[C@]3(C(=O)Nc4ccc(C#CC5=CCCCC5)cc43)[C@@H](C(=O)NC[C@H](O)c3ccccc3)[C@H]12`, the composite z-score is 0.662 (inactive) in assay [1] and 0.772 with XIP peptide (Xip251-270). The z-score in assay [2] was -0.369; in assay [3] it was 0.986 (inactive); in assay [4], -0.384 (inactive); in assay [5] it was -0.016 (inactive).

Take `COCCCNC(=O)[C@@]1(Cc2ccccc2N=[N+]=[N-])COC(c2ccc(OCCCO)cc2)=N1`: the composite z-score in assay [1] is 1 (inactive); in the assay on XIP peptide (Xip251-270), 0.626. Moreover, the z-score was -2.06 in assay [2], -5.18 (inactive) in assay [3], -0.0232 (inactive) in assay [4] and -0.101 (inactive) in assay [5].

Consider `Cc1ccc(S[C@]2(C(=O)NCC(F)(F)F)CC(=O)N(C3CCCCC3)[C@@H]2c2ccc(CO)cc2I)cc1`, for which the composite z-score in assay [1] is -0.0988 (inactive); in the assay with XIP peptide (Xip251-270), 0.735. The z-score is -0.142 in assay [2], -3.45 (inactive) in assay [3], 0.148 (inactive) in assay [4] and 0.594 (inactive) in assay [5].

As for `COCCCNC(=O)[C@]1(CCS(=O)(=O)c2ccccc2)N=C(c2ccc(OCCCO)cc2)O[C@@H]1c1ccccc1N=[N+]=[N-]`, the composite z-score in assay [1] is 1.26 (inactive); in the assay on XIP peptide (Xip251-270), 0.731. The z-score in assay [2] was -2.4; in assay [3], -3.71 (inactive); in assay [4], -0.198 (inactive); in assay [5], -0.266 (inactive).

Regarding `CCOC(=O)[C@H]1[C@@H]2C(=O)N3CCC[C@H]3[C@H](O[Si](C(C)C)(C(C)C)C(C)C)[C@H]2C=C2CCN(S(=O)(=O)c3ccc(C)cc3)C[C@H]21`, the composite z-score in assay [1] is 0.0514 (inactive); in the assay on XIP peptide (Xip251-270) it was 0.589. The z-score in assay [2] was -2.23; in assay [3], -4.48 (inactive); in assay [4] it was 0.186 (inactive); in assay [5], -0.0427 (inactive).

Consider `CN1C(=O)C2C=CC(C(O)c3ccccn3)N(N(c3ccccc3)c3ccccc3)C2C1=O` (stereo not drawn), for which the composite z-score in assay [1] was -0.365 (inactive); with XIP peptide (Xip251-270), 0.891. The z-score in assay [2] is -0.215; in assay [3] it was -8.63 (active); in assay [4], 0.46 (inactive); in assay [5] it was -0.024 (inactive).

In the case of `COC(=O)c1cn(C[C@@H](Cc2ccccc2)NC(=O)N[C@H](CO)CCc2oc(C(C)=O)c(C(=O)OC)c2C(=O)OC)nn1`, the values for the composite z-score (in assay [1]; in the assay with XIP peptide (Xip251-270)) were 0.224 (inactive) and 0.111, respectively. Also, the z-score is -0.818 in assay [2], -4.33 (inactive) in assay [3], -0.406 (inactive) in assay [4] and -0.043 (inactive) in assay [5].
